We go through 96 compounds from PubChem BioAssay AID430 (Sanford-Burnham Center for Chemical Genomics, 2006).

In all, about 63,000 compounds went through this assay and about 1,100 (1.7%) were called active. What follows is part of a selection rich in actives, with near analogues and random picks from the rest. Potency and affinity values are given separately. Values without a mark were called inactive. Cut-off read from the data, not from the text of the source: active = cytotoxicity above about 50%; inactive = the rest.

The assay can be described thus: cytotoxicity in HPDE-C7 cells, cell-based, fluorescence, HTS (AID 430).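 Note: cells exposed to compound for 48 hours before viability readout; 0% = vehicle and 100% = reference cytotoxic drug.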 To be noted: HPDE-C7 pancreatic duct cells viability, at 10 µM, active compounds read high.
For `COc1ccc(OC)c(C2CC(=O)c3c([nH]c(C(=O)OCC4CCCO4)c3C)C2)c1` (stereo unspecified), the cytotoxicity was 8.2%.

With `COC(=O)c1c(NC(=O)c2ccc(Br)o2)sc(C)c1C`, the cytotoxicity is 11%. As to `CCOC(=O)c1oc2ccc(S(=O)(=O)n3nc(-c4ccc(OC)cc4)cc3N)cc2c1C`, the cytotoxicity was 54.2% (active). As for `CN1CCN(C2=NC3(CCCC3)C(C#N)C(=O)N2)CC1` (stereo unspecified), the cytotoxicity was 23.5%. Turning to `Cc1ccccc1Cn1ccc(NC(=O)c2cc3nc(-c4ccco4)cc(C(F)(F)F)n3n2)n1`, the cytotoxicity is 53% (active). As for `COc1cc(C2C(C#N)=C(N)Oc3cc(N)ccc32)cc(OC)c1OC` (stereo unspecified), the cytotoxicity was 58.5% (active). As for `CCCCCOC(=O)c1ccc(NC(=O)c2ccco2)cc1`, the figure is 65.9% (active); as for `Cc1ccc(OCCSc2nnc(NC(=O)c3ccco3)s2)cc1`, 4.3%; as for `O=S(=O)(c1cc(C(F)(F)F)ccc1Cl)N1CCCCCC1`, -4%. The figure for `O/N=C(/Cc1ccccn1)c1ccccc1` is 2%; for `CCn1c(=O)cc(SCC(=O)Nc2cccnc2)c2ccccc21` it is -11.6%. On to `CCOCC(=O)Nc1nnc(Cc2ccc(OC)c(OC)c2)s1`, for which the cytotoxicity was -11.9%. The figure for `Cc1ccc(NC(=O)CSC2=C(C#N)C(c3ccco3)C3=C(CC(C)(C)CC3=O)N2)cc1` (stereo unspecified) is 57.2% (active). As for `CCOC(=O)Nc1ccc2c(c1)N(C(=O)CCN1CCOCC1)c1ccccc1S2=O` (stereo unspecified), the cytotoxicity was 85.2% (active). As for `CC(C)N(Cc1ccccc1)S(=O)(=O)N(C)C`, the cytotoxicity was -7.9%. The figure for `Cc1ccc(C2c3c(-c4ccccc4O)n[nH]c3C(=O)N2Cc2ccncc2)cc1` (stereo unspecified) is -3.9%; for `Cc1nn2c(-c3ccc(Cl)cc3Cl)nnc2s1` it is -9.3%; for `Cc1ccc(NC(=O)CSC2=C(C#N)C(c3ccco3)C3=C(CCCC3=O)N2)cc1` (stereo unspecified) it is 3.5%.

On to `COc1ccc(C(CNC(=O)Cn2[nH]c(=O)c3ccccc3c2=O)N2CCCC2)cc1` (stereo unspecified), for which the cytotoxicity is 1.8%. Take `CN(C)S(=O)(=O)c1cccc(C(=O)OCC(=O)Nc2ccccc2OC(F)F)c1`: the cytotoxicity is 0.1%. In the case of `CCC(=O)Nc1nc2c(OC)ccc(C)c2s1`, the cytotoxicity is 4%. As for `CC(C)Cc1ccc(C#N)c(SCC(N)=O)n1`, the figure is -5.5%; as for `CC(C)C(OC(=O)c1cc2sccc2n1C)C(=O)NCC1CCCO1` (stereo unspecified), -19.4%. On to `CC(C)CC(=O)Nc1ccccc1N1CCCC1`, for which the cytotoxicity was -9.5%. Consider `CCc1nnc(NC(=O)c2ccc(S(=O)(=O)N3CCCCC3C)cc2)s1` (stereo unspecified), for which the cytotoxicity is -15%. Turning to `CCOC(=O)c1[nH]c(C)c(C(=O)N2CCN(c3cccc(Cl)c3)CC2)c1C`, the cytotoxicity was 13.5%.

Regarding `CC1=C(C(=O)OC2CCCCCC2)C(c2ccc(C)o2)C2=C(CCCC2=O)N1` (stereo unspecified), the cytotoxicity is -13.9%. As to `COc1ccccc1N1CCN(C(=O)c2ccc(CS(=O)(=O)c3ccccc3OC)o2)CC1`, the cytotoxicity was -8.2%. In the case of `c1ccc2c(c1)CCN(c1ncnc3nc[nH]c13)C2`, the cytotoxicity is -4.2%.

Take `O=C(Cc1ccc(Cl)cc1)NCCN1CCCC1`: the cytotoxicity is 1.5%. The figure for `O=C(c1ccc(F)cc1)c1ccc(N2CCCC2)cc1` is -17.7%; for `Cc1cccc(C)c1NC(=O)c1cc(S(=O)(=O)N2CCOCC2)ccc1F` it is -47.4%. `CCOc1ccc(Cn2nnc(C(=O)NCc3ccc(OC)cc3)c2N)cc1`: the cytotoxicity was -14.5%. `COc1cc(/C=N/n2nnnc2N)ccc1O`: the cytotoxicity was 3.8%. As for `CCOC(=O)c1[nH]c(C)c(C(=O)Nc2ccc(F)cc2)c1C`, the cytotoxicity was -4.5%. With `CN1CCN(C2=Nc3ccccc3Oc3ccc(Cl)cc32)CC1`, the cytotoxicity is 10.6%. On to `O=S(=O)(Nc1ccc2c(c1)OCCO2)c1ccc2oc3ccccc3c2c1`, for which the cytotoxicity was 83.9% (active). Regarding `CCOC(=O)c1cn(CC)c2cc(N3CCCCC3)c(F)cc2c1=O`, the cytotoxicity is 3.7%. `O=C(C1CCN(S(=O)(=O)c2cccc3cccnc23)CC1)N1CCCC1`: the cytotoxicity was -7.2%. On to `CC1CN(c2nc3ccccc3nc2C(C#N)C(=O)OC2CCCCC2)CC(C)O1` (stereo unspecified), for which the cytotoxicity is -26.1%. As for `CCn1c(COc2ccccc2C)nnc1SCC(=O)N1CCC(C)CC1`, the cytotoxicity is -9.2%. As to `O=C(CNC1CCCCCC1)Nc1ccc(S(=O)(=O)NC2CC2)cc1`, the cytotoxicity is -6.7%. Regarding `COc1ccc(Oc2cn[nH]c2-c2ccc(O)cc2O)cc1`, the cytotoxicity is 9.4%. With `CCN(CC)C(=O)CSC1=C(C#N)C(c2ccco2)C(C(=O)OCCOC)=C(C)N1` (stereo unspecified), the cytotoxicity was -11%. The figure for `COc1cccc(C(=O)c2sc(NC(C)C)nc2N)c1` is 70.8% (active). As for `O=C(CSc1nnc(-c2cccnc2)n1Cc1ccco1)c1ccccc1`, the figure is -18.2%; as for `Cc1cc(C)c2c(CC(=O)NCc3ccco3)coc2c1`, 4.1%. Take `Cc1cc(=O)[nH]c(SCc2nc3ccccc3s2)n1`: the cytotoxicity is 57% (active). Consider `COC(=O)c1cc(OC)c(OC)cc1N=CC1=C(O)CC(C)(C)CC1=O`, for which the cytotoxicity is 10.3%. Regarding `CCC(=O)N1CCc2cc(S(=O)(=O)NCCN3CCC(C)CC3)ccc21`, the cytotoxicity is -1.8%. As for `CN1CCCN(CC(O)COCc2cccs2)CC1` (stereo unspecified), the figure is 0.9%; as for `O=C1c2ccncc2C(=O)N1C1CCCCC1`, -7.2%. Consider `COc1cccc(C(=O)Nc2ccc(C)cc2)c1`, for which the cytotoxicity was -1.9%. As to `CC1(C)Cc2c(sc3ncn4nc(CCC(=O)O)c(=O)nc4c23)CO1`, the cytotoxicity is -23.3%.

As to `CCCn1c(CN(Cc2ccccc2)Cc2ccccc2)nc2c1c(=O)n(C)c(=O)n2C`, the cytotoxicity was -14.9%. For `CNC(=O)c1ccccc1NC(=O)c1c(O)c2c([nH]c1=O)CCCC2`, the cytotoxicity is 0%.

With `Cc1cc(C)nc(NCCCc2ccccc2)n1`, the cytotoxicity is -5.9%. Take `CCCS(=O)(=O)N1CCCC(C(=O)N2CCC(Cc3ccccc3)CC2)C1` (stereo unspecified): the cytotoxicity was 0.4%. As for `O=C(Cc1cccs1)NCc1ccco1`, the cytotoxicity was 5.7%.

For `c1ccc(C(CN2CCOCC2)c2ccccc2)cc1`, the cytotoxicity is -12%. Turning to `CCCCNS(=O)(=O)c1ccc2nc(SCC(=O)c3ccc(C#N)cc3)[nH]c2c1`, the cytotoxicity was 5.7%. In the case of `CCOC(=O)c1sc(Nc2nc3c(OC)cccc3s2)nc1C`, the cytotoxicity is 63.9% (active). Turning to `O=S(=O)(c1cccc2cccnc12)N1CCc2ccccc21`, the cytotoxicity is -5.3%.

As for `CCOC(=O)c1[nH]c(C)c(C(=O)c2cc(F)ccc2F)c1C`, the cytotoxicity was 72.2% (active). The figure for `O=C(c1ccccc1)N1CCCCC(Sc2nnnn2-c2ccccc2)C1=O` (stereo unspecified) is -6.2%; for `COc1ccc(-c2cc(O)cc(O)c2)cc1` it is -7.5%. The figure for `CCCCN1Cc2cc(C(=O)c3cc(F)ccc3O)cnc2NC1=O` is 6.2%; for `COc1ccc2[nH]c3c(N4CCN(Cc5ccc6c(c5)OCO6)CC4)ncnc3c2c1` it is 50.6% (active); for `CCC(=O)N1CC23C=CC(CC2CC12CCCCC2)O3` (stereo unspecified) it is -6.8%. As to `O=C(CCc1nc2ccccc2[nH]1)Nc1ccc2c(c1)OCO2`, the cytotoxicity was 5.9%. With `COC(=O)c1ccc2c(=O)n(CCCN3CCOCC3)c(=S)[nH]c2c1`, the cytotoxicity is 2.7%.

As to `C=C(C)c1cccc(C(C)(C)NC(=O)N2CCOCC2)c1`, the cytotoxicity is 7.9%. For `CCN(CC)C(=O)CSc1nc(C)cc(-c2cccs2)c1C#N`, the cytotoxicity was 9.8%. For the compound `Cc1ccc(Cn2nc(C)c(NC(=O)c3cc(-c4ccc5c(c4)OCO5)on3)c2C)cc1`, the cytotoxicity was 16.2%.

With `COc1cc(S(=O)(=O)N(Cc2cccnc2)Cc2ccco2)ccc1-n1cnnn1`, the cytotoxicity was -4.3%.

Consider `Cc1ccc(-c2cc(C(=O)N3CCN(c4ncccn4)CC3)c3ccccc3n2)cc1`, for which the cytotoxicity was 57.3% (active). Consider `CCc1nnc(NC(=O)CCN2C(=O)c3ccccc3S2(=O)=O)s1`, for which the cytotoxicity was -4.2%. For the compound `C=CCOC(=O)c1[nH]c2c(c1C)C(=O)CC(c1cc(OC)c(OC)c(OC)c1)C2` (stereo unspecified), the cytotoxicity is -23.8%.

Take `CCOc1ccc(-c2nc(-c3ccccc3C)no2)cc1`: the cytotoxicity is 2.4%. The figure for `Cc1nc2ccc(C(=O)c3ccccc3)cc2[nH]1` is -13.6%; for `C=CCn1c(SCC(=O)N2CCN(C(=O)c3ccco3)CC2)nc2sc(CC)cc2c1=O` it is -4.1%; for `CCN(CC)S(=O)(=O)c1ccc(F)cc1` it is -8.3%. As to `c1ccc(-c2ccc(-c3nc(-c4ccccn4)no3)cc2)cc1`, the cytotoxicity is -4.1%.

Take `CCCC(N)CCCCCC(=O)O` (stereo unspecified): the cytotoxicity is -2.3%.

`C1CCN(c2nc(N3CCCCC3)nc(N3CCNCC3)n2)CC1`: the cytotoxicity is 2.9%. On to `O=C(O)c1ccc(N2CCCCC2)cc1`, for which the cytotoxicity was -6.8%. Take `FC(F)(F)c1cc(-c2ccco2)nc(-n2cnc3ccccc32)n1`: the cytotoxicity is 0%. For the compound `O=C(c1cc(-c2cccs2)on1)N1CCc2ccccc2C1`, the cytotoxicity was 2.3%. The figure for `CCN1CCN(C(c2cccs2)C(C)NC(=O)c2ccccc2)CC1` (stereo unspecified) is 2.9%. Turning to `COc1cc2c(cc1OC)C(c1cc(OC)c(OC)c(OC)c1)NCC2` (stereo unspecified), the cytotoxicity is 4.6%.

As for `Oc1c(CN2CCOCC2)cc(COCc2ccccc2)c2cccnc12`, the cytotoxicity is 60.7% (active). Regarding `CCN(CC)S(=O)(=O)c1ccc(NC(=O)COc2c(OC)cccc2OC)cc1`, the cytotoxicity is -2.7%. Take `O=C(CC1c2ccccc2Oc2ccccc21)NCc1ccco1`: the cytotoxicity was -3.4%. As to `COc1ccccc1C(=O)Oc1cc(N)n(S(=O)(=O)c2ccc(C)cc2)n1`, the cytotoxicity was -1.2%. As for `CC(=O)c1sc(NC(=O)C=C(C)C)nc1C`, the figure is 1.3%; as for `N=c1cc(C2(O)CCCCC2)n2c(nc3ccccc32)s1`, 51.1% (active).
